In PubChem BioAssay (NCI):
Compounds without any hit were thinned out: in the full panel of roughly 83,000, 20% have a hit.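 For each line, cells grew in 96-well plates with the test compound present at a single concentration for 48 hours.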 Active and inactive are the calls of the source. The calls were made as follows: active = growth percent below 10; inactive = the rest.

Key:
Assay in all cases: NCI-60 one-dose screen, 48 h (100 = growth as untreated, 0 = no growth, -100 = all killed)
Conditions in all cases: 10 µM unless noted
[1] = system: SR leukemia
[2] = system: RPMI-8226 leukemia
[3] = system: OVCAR-8 ovarian
[4] = system: OVCAR-5 ovarian
[5] = system: OVCAR-4 ovarian
[6] = system: SK-OV-3 ovarian
[7] = system: IGROV1 ovarian
[8] = system: HS 578T breast
[9] = system: NCI/ADR-RES ovarian
[10] = system: OVCAR-3 ovarian

Measured: growth

CCCCCc1c(C)[nH]c(/C=c2\[nH]/c(=C3/C=c4ccccc4=N3)cc2OC)c1C
active: [1] -20.3% | [2] -49.5% | [3] -41.9% | [4] -7.96% | [5] 4.16% | [6] -17.2% | [7] -4.01% | [8] -37.1% | [9] -20.6%

COc1cc(CNC(=O)CCSc2nc3ccccc3c(=O)n2Cc2cc(OC)c(OC)c(OC)c2)cc(OC)c1OC
inactive: [1] 11.1% | [2] 39.2% | [3] 48.2% | [4] 68.3% | [5] 58.9% | [6] 27.3% | [7] 51.3% | [8] 57.4% | [9] 17.4%

NC(=O)c1cccc(N2Cc3ccccc3OC3=C2C(=O)c2c(O)ccc(O)c2C3=O)c1
active: [1] -5.71% | [2] -13.4% | [3] -41.9% | [4] -68.1% | [5] -93.5% | [10] -94.2%
inactive: [6] 20.8% | [8] 20.9% | [9] 10%

CCC1=C[C@@H]2CN(C1)Cc1c([nH]c3ccccc13)[C@@](C(=O)OC)(c1cc3c(cc1OC)N(C=O)[C@H]1[C@@](O)(C(=O)OC)[C@H](OC(C)=O)[C@]4(CC)[C@@H]5C[C@@H]5CN5CC[C@]31[C@@H]54)C2
active: [1] 9.37% | [2] -6.79% | [3] 8.45% | [6] 5.16% | [9] -28.8%
inactive: [4] 44.2% | [5] 47% | [7] 30.8% | [8] 26.3%

O=C(N/N=C/c1c(Cl)cccc1Cl)c1ccccc1Nc1ccnc(C(F)(F)F)c1
inactive: [1] 103% | [2] 89.7% | [3] 64.8% | [4] 97.8% | [5] 63.9% | [6] 76.9% | [10] 110% | [8] 82.7%

CSc1nc(-c2cc3ccccc3o2)cc(-c2ccc(Cl)cc2)c1C#N
active: [5] -57.5% | [6] -21.3%
inactive: [1] 82.6% | [2] 26.6% | [3] 28.7% | [4] 93.7% | [10] 37.7% | [8] 76% | [9] 64.3%

O=C1Nc2ccc(Br)cc2C1=N/C=c1\[nH]c(=O)/c(=C/c2ccc(Cl)cc2)s1
inactive: [1] 81.6% | [2] 98.2% | [3] 93.6% | [4] 106% | [5] 108% | [6] 91.4% | [7] 105% | [8] 100% | [9] 104%

N#Cc1c(NC(=O)c2ccc([N+](=O)[O-])o2)[n+]([O-])c2cc(F)c(F)cc2[n+]1[O-]
inactive: [1] 77.3% | [2] 111% | [3] 68% | [4] 108% | [5] 102% | [6] 129% | [10] 122% | [8] 158%

COC1=CC(c2ccc[nH]2)=N/C1=C\c1[nH]c(C)c(C(=O)CCC(=O)Oc2ccc3c(c2)CCC2C3CC[C@]3(C)[C@@H](O)CC[C@@H]23)c1C (some centres not stated)
active: [1] -17.6% | [2] -12.2% | [3] -3.79% | [9] 8.32%
inactive: [4] 27.7% | [5] 43.1% | [6] 51.1% | [7] 16.8% | [8] 20.4%

O=C1C2=C(C(=O)c3c(O)ccc(O)c31)N(c1cccnc1)Cc1ccccc1O2
active: [1] -10.1% | [2] -8.47% | [3] 2.92% | [4] -39.6% | [5] -95% | [10] -89.5%
inactive: [6] 53.8% | [8] 26.1% | [9] 13.4%

CCOC(=O)C(Cc1ccccc1)n1c(O)c(C=Nc2ccc(C(=O)OCCN(CC)CC)cc2)sc1=O (configuration not stated)
inactive: [1] 23.7% | [2] 68% | [3] 92.8% | [4] 100% | [6] 106% | [7] 97.5% | [10] 93% | [8] 88.1% | [9] 107%

O=c1[nH]c(CN2CCN(c3ccccc3F)CC2)nc2sc3c(c12)CCC3
inactive: [1] 94.8% | [2] 107% | [3] 101% | [4] 96.8% | [6] 96.5% | [7] 84.7% | [10] 118% | [8] 121% | [9] 111%

O=C(CN1CCOCC1)Nc1ccc(-c2nc3ccccc3s2)cc1
inactive: [1] 102% | [2] 94% | [3] 102% | [4] 93.4% | [6] 121% | [7] 106% | [10] 96.3% | [8] 110% | [9] 105%

CCN1C(=O)/C(=c2\sc3n(c2=O)C2C(NN=3)N(CC)C(=S)N2CC)c2ccccc21 (configuration not stated)
inactive: [1] 91.8% | [2] 105% | [3] 100% | [4] 107% | [5] 88.7% | [7] 100% | [10] 103% | [8] 99.8%

C=C1C(=O)O[C@H]2[C@H]1CC/C(COC(=O)NCCc1cccc(OC)c1)=C\CC[C@@]1(C)O[C@@H]21
inactive: [2] 25.1% | [3] 17.4% | [4] 75.1% | [5] 39.9% | [6] 90.3% | [8] 57.9% | [9] 80%
active: [1] 0.839% | [10] -20%

CCCCCCCCCCCCCCCCCCOc1cccc(CCOP(=O)(O)OCC[N+](C)(C)C)c1
inactive: [1] 58.6% | [2] 86.9% | [3] 95% | [4] 101% | [5] 91.4% | [7] 39% | [10] 86.9% | [9] 94.1%

c1ccn2nnnc2c1
inactive: [1] 96.5% | [2] 102% | [3] 105% | [4] 105% | [5] 103% | [7] 113% | [10] 70.6% | [8] 105% | [9] 102%

COc1ccc(OC)c(/C=C2\Oc3cc(OCCN4CCCC4)ccc3C2=O)c1
inactive: [1] 56.6% | [2] 93.5% | [3] 92% | [4] 94.5% | [5] 98.5% | [7] 95.8% | [10] 101% | [9] 86.4%

Cc1oc2nc[nH]c(=O)c2c1C(=O)/C=C/c1ccc(Cl)cc1
inactive: [3] 15.8% | [4] 34.5% | [5] 29.8% | [7] 38.9% | [8] 60.5% | [9] 10.4%
active: [1] -30.6% | [2] -14.1% | [10] 4.32%

COc1cccc2cc(-c3cc4ccccc4[nH]3)/c(=N/C(=S)Nc3ccccc3)oc12
inactive: [1] 104% | [2] 131% | [3] 66.2% | [4] 89.6% | [5] 40.7% | [7] 58.1% | [10] 80.5% | [8] 25.1% | [9] 51.4%

CC(C)C(C(=O)CCN(C)C)c1ccc(Cl)cc1 (configuration not stated)
inactive: [1] 84% | [2] 67.5% | [3] 93.3% | [4] 115% | [6] 85.2% | [7] 105% | [10] 108% | [8] 101% | [9] 106%

COC1=CC(c2ccc[nH]2)=N/C1=C\c1[nH]c(C)c(C(=O)CCCCC(=O)Nc2ccccc2)c1C
inactive: [1] 44% | [2] 126% | [4] 64.4% | [5] 54.4% | [6] 77.5% | [10] 40.6% | [9] 32.9%
active: [3] -46.4%

CCCCCCCC/C=C\CCCCCCCCOc1ccccc1CCOP(=O)(O)OCC[N+](C)(C)C
active: [2] -0.933% | [7] 9.7%
inactive: [1] 42.4% | [3] 60.3% | [4] 85.1% | [5] 80.3% | [10] 56.4% | [8] 88% | [9] 98.4%

CCCCCCc1nc2c(c(C)nn2-c2ccccc2)c2c1CCCCC2
inactive: [1] 97.7% | [2] 105% | [3] 107% | [4] 114% | [6] 95% | [7] 109% | [10] 107% | [8] 106% | [9] 110%

c1ccc2nc(-c3ccc4ccccc4n3)ccc2c1
inactive: [1] 86.8% | [2] 90.8% | [3] 98.6% | [4] 97.2% | [6] 90.1% | [7] 79.5% | [10] 97.4% | [8] 105% | [9] 99.7%

COc1ccc(/C=C/c2cc(N3CCOCC3)c3cc(F)c(F)cc3n2)cc1OC
inactive: [1] 16.2% | [2] 43.2% | [3] 28.6% | [4] 65.5% | [5] 35.8% | [6] 55.5% | [8] 74.7%

COc1cc2oc(-c3cccc(NC(=O)Nc4ccc5c(c4)OCO5)c3)cc(=O)c2c(OC)c1OC
inactive: [1] 33.3% | [3] 44.3% | [4] 118% | [5] 69.1% | [7] 62.5% | [10] 56% | [8] 59.4% | [9] 57.6%
active: [2] -1.59%

C=C1C(=O)O[C@H]2[C@H]1CC/C(COC(=O)NCCc1ccc(OC)cc1)=C\CC[C@@]1(C)O[C@@H]21
inactive: [2] 17.5% | [4] 30.9% | [5] 17.4% | [6] 89.3% | [9] 78.9%
active: [1] -4.05% | [3] 2.7% | [10] -29.6%

C=C1C(=O)O[C@H]2[C@H]1CC/C(COC(=O)NCCc1ccc(Br)cc1)=C\CC[C@@]1(C)O[C@@H]21
active: [1] -4.11% | [2] 2.82% | [3] 7.1% | [10] -71.8%
inactive: [4] 39.6% | [5] 30% | [6] 97.2% | [8] 22.9% | [9] 58.4%
